HCMV inh = blocks human cytomegalovirus replication | AID 1259415 | actives 4.5% (n = 410,000) | HFF cells, HCMV-luciferase reporter, 72 h; hits give low values | activity change, negative = inhibition, % at 57.5 µM; in the data active = activity change below about -60%; inconclusive = no clear call, values can overlap the other calls; inactive = above about -39%
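Human foreskin fibroblasts infected with luciferase-reporter HCMV at MOI 1 PFU/cell, compounds at two doses. Luciferase measured 72 h post infection; normalized to buffer-only basal and Salinomycin (10uM) controls.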
Vaccinia Venus = vaccinia inhibition (Venus reporter); Vaccinia virus Venus reporter expression, fluorescence; Potency, µM (highest dose often 36.5 µM), without a hit: at the highest dose activity change, negative = inhibition, actives largely listed as inhibitors; actives 0.46% (n = 330,000); calls by dose curve; tested in A549 cells; also: potency is read from the fitted curve at half-maximal effect; nearly all actives have a fitted effect of over 30% in size
Vaccinia mCherry = inhibitors of vaccinia virus infection (mCherry reporter signal); actives 0.63% (n = 310,000); Vaccinia virus mCherry reporter infection, fluorescence; Potency, µM (doses to about 36.5 µM), for inactives: at the highest dose activity change, negative = inhibition, most hits filed as inhibitors; calls by dose curve; tested in A549 cells; also: potency is read from the fitted curve at half-maximal effect; nearly all actives have a fitted effect of over 35% in size
FMDV inh = foot and mouth disease virus antiviral activity. FMDV antiviral cell-based qHTS. Potency, µM (highest dose often 57.9 µM), without a hit: at the highest dose activity change, negative = inhibition, hits mostly inhibitors. actives 1.2% (n = 410,000). AID 1159524; calls by dose curve; tested in HEK293T cells; also: read-out not given here; potency is read from the fitted curve at half-maximal effect; nearly all actives have a fitted effect of over 45% in size
HCV inhibitor = blocks hepatitis C virus. Huh7.5.1 HCVcc-Cre infection, luciferase reporter, 44 h. Potency, µM (series often up to 41.8 µM), for inactives: at the top dose activity change, negative = inhibition, hits mostly inhibitors. actives 3.4% (n = 340,000); active = well fitted inhibition curve with a large enough effect; inconclusive = small, poorly fitted or top-dose-only effect, or another doubt; inactive = no such curve, though single readings can be large or run the other way; also: potency is read from the fitted curve at half-maximal effect
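Infectious HCVcc-Cre (~0.5 moi) was added to cells just after compound, with cells seeded 4 h earlier at 1,000 per well. Luciferase activity after 44 h culture reported infection; substrate was incubated 15 min at room temperature before reading.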
Active calls of the source: *; i = inactive; ? = inconclusive; nt = no result shown; [ ] = dose if it differs, or a comment. An excerpt weighted towards active compounds, which were near 7.3% of everything screened. % is scaled to controls: 0 for no effect and ±100 for the full control effect.

SMILES	HCMV inh	Vaccinia Venus	Vaccinia mCherry	FMDV inh	HCV inhibitor
O=C(Nc1ccncc1)c1cc(S(=O)(=O)N2CCCC2)ccc1Cl	21.2	nt	nt	?	?
CC1(C)C[C@H]2C3=CCC4[C@@]5(C)CC[C@H](O)[C@@](C)(CO)C5CC[C@@]4(C)[C@]3(C)C[C@@H](O)[C@@]2(CO)[C@@H](O)[C@@H]1O (some centres undefined)	-73.1*	-13.3%	-8.5%	-17.6%	3.8%
COc1cccc(S(=O)(=O)N2CCN(C(=O)c3ccco3)CC2)c1	-85.5*	-14.9%	-3.0%	-20.6%	16.9%
Cc1nc(N2CCN(Cc3ccccc3)CC2)nc2c1C(=O)CC(C)C2 (centres undefined)	-37.3	nt	nt	?	-21.7%
C=CCn1c(O)c(N=Nc2ccccc2)c2ccccc21	49.9	-11.3%	?	-4.0%	15.4%
CN(C)c1ccc(C(C(=O)NC2CCCCC2)N(Cc2ccco2)C(=O)c2snc(C(N)=O)c2N)cc1 (centres undefined)	-74.5*	-5.9%	-14.6%	-4.2%	11.2µM*
CCN(CC)S(=O)(=O)c1cccc(C(=O)Nc2ccc(S(=O)(=O)NC3=NCCCCC3)cc2)c1	-62.1*	-23.6%	-13.0%	?	5.6%
CCOc1ccc(CC(=O)Nc2ccc3nc(N4CCCCC4)cc(C)c3c2)cc1OCC	38.1	-18.1%	-19.4%	-7.2%	nt
COc1ccc(OC)c(NC(=O)c2cccc(N3C(=O)C4C5CCC(C5)C4C3=O)c2)c1 (centres undefined)	-0.4	-17.4%	-8.1%	20µM*	nt
CN(C)c1ccc(C(CNC(=O)Cc2cccc3ccccc23)N(C)C)cc1 (centres undefined)	-38.0	nt	nt	-14.8%	-2.5%
Cc1nc2ccccc2c(=O)n1-c1ccccc1C(F)(F)F	28.5	-13.5%	-4.6%	nt	0.6%
O=C1CC(c2ccccc2)Cc2[nH]c(=O)c(C(=O)O)cc21 (centres undefined)	nt	-4.0%	34.5%	nt	nt
COc1ccc(N(CC(=O)N/N=C/c2ccc(-c3ccc([N+](=O)[O-])cc3)o2)S(=O)(=O)c2ccc(C)cc2)cc1	-68.2*	-15.2%	-2.5%	-12.9%	?
COc1ccc(CCNC(=O)c2cccc(C(=O)NCCc3ccc(OC)cc3)n2)cc1	-36.2	-16.9%	i	-10.7%	?
CCC1COCCS(=O)(=O)N1Cc1ccc(Cl)cc1 (centres undefined)	-12.9	-14.5%	-20.7%	-15.8%	2.0%
O=C(CNC(=O)c1ccc(Br)o1)Nc1cccc(S(=O)(=O)N2CCOCC2)c1	8.4	-3.0%	-15.4%	32.7%	-1.0%
CC1CCCCN1Cc1nc2c(c(=O)n(C)c(=O)n2C)n1CCc1ccccc1 (centres undefined)	-66.9*	24.7%	nt	-27.8%	-1.8%
CCn1c(=O)c2cc(C(=O)Nc3cc(C)c(Cl)cc3OC)sc2c2ccccc21	-105.6*	0.0%	-1.6%	-4.6%	nt
O=C1CCCC2=C1Sc1ccc(Cl)cc1N2	-27.0	nt	nt	-1.0%	11.2µM*
CC1CCCN(C(=S)Nc2ccc(S(=O)(=O)N3CCCCC3)cc2)C1 (centres undefined)	-67.0*	-19.0%	i	-4.3%	7.9%
CCN(CC)c1nc(Nc2ccccc2)nc(Oc2ccc(C(=O)OC)cc2)n1	23.1	nt	nt	?	?
CN(Cc1c(F)cccc1Cl)C(=O)c1ccc(NS(=O)(=O)c2ccc3[nH]c(=O)[nH]c3c2)cc1	-17.1	-10.8%	-16.6%	23.5%	11.5%
CCOC(=O)CC1CCCCN1C(=O)c1ccc2oc(CCc3ccccc3)nc2c1 (centres undefined)	-34.8	nt	nt	1.4%	10µM*
CCc1nnc(NC(=O)c2ccc(S(=O)(=O)N3CCCCC3)cc2)s1	-66.4*	-10.0%	-1.8%	-5.7%	0.7%
COC(=O)C1=C(C)N(Cc2ccccc2)C(=O)N[C@H]1c1cccc(C(F)(F)F)c1	-20.3	-26.2%	i	0.0%	0.398µM*
CCSc1ncc(Cl)c(C(=O)Nc2ccccc2OC)n1	55.8	nt	nt	-13.0%	-7.0%
Cc1cccc(NS(=O)(=O)c2ccc(C(=O)N3CCN(c4ccccc4O)CC3)cc2)c1C	-30.9	?	?	?	?
CC(C)(C)c1ccc(-c2n[nH]c(=S)n2C2CCCC2)cc1	-90.9*	nt	nt	?	?
CC(C)C(=O)Nc1nc(-c2ccc([N+](=O)[O-])cc2)cs1	?	nt	nt	-21.4%	?
